# NS1 inh – qHTS Assay for Inhibitors of Influenza NS1 Protein Function; Potency, µM (titrated, usually from 46.1 µM), without a hit: top-dose activity, positive = more growth; actives 0.4% (n = 270,000); AID 2326, 2010; calls by dose curve; note: potency is the fitted concentration of half-maximal effect; actives are rising curves; nearly all actives have a fitted effect of over 50% in size
#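 Recovery from NS1-induced slow growth read by OD600 in budding yeast switched to galactose assay medium (pH 6.0, -URA) at 1:100 dilution. Compound 23 nl per well; the matching strain lacking NS1 serves as control.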
# Pf growth 96h – Primary qHTS for delayed death inhibitors of the malarial parasite plastid, 96 hour incubation; actives 6.9% (n = 320,000); Potency, µM (titrated, usually from 28.7 µM), without a hit: at the highest dose activity change, negative = inhibition, hits mostly inhibitors; P. falciparum luciferase reporter growth, 96 h; AID 504834, 2011; note: potency is the fitted concentration of half-maximal effect; % is set by controls: 0 for no effect and ±100 for the full control effect
#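 Two-generation exposure (96 h) targets delayed-death phenotype. Reporter parasites carrying integrated firefly luciferase, in red cells at 2% hematocrit and 0.05% parasitemia final, kept at 37 C, 5% CO2; luminescence loss indicates inhibition.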
# Pf growth 48h – Primary qHTS for delayed death inhibitors of the malarial parasite plastid, 48 hour incubation | P. falciparum luciferase growth in erythrocytes, 48 h | Potency, µM (highest dose often 28.7 µM), without a hit: at the highest dose activity change, negative = inhibition, most hits filed as inhibitors | actives 5.9% (n = 310,000) | AID 504832, 2011; note: potency is the fitted concentration of half-maximal effect; % is set by controls: 0 for no effect and ±100 for the full control effect
#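 Luminescence readout; reporter = integrated firefly luciferase in P. falciparum. RBC culture at 2% hematocrit, 0.1% parasitemia final, 37 C/5% CO2; decreased signal taken as growth inhibition.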
# CHX counter – Cycloheximide Counterscreen for Small Molecule Inhibitors of Shiga Toxin. cell reporter, cycloheximide protein synthesis inhibition counterscreen. max response, %. actives 12% (n = 300,000); in the data active = max response mostly above about 13%, no sharp cut-off; inactive = mostly below about 14%; note: read at 38.3 µM for the half of the compounds with a filed dose; 0% is about no effect
# Giardia FBPA inh – qHTS Assay for Inhibitors of Fructose-1,6-bisphosphate Aldolase from Giardia Lamblia | A8B2U2 | purified Giardia FBPA | Potency, µM (series often up to 59.6 µM), for the others: top-dose activity, negative = inhibition, usual class: inhibitors | actives 0.71% (n = 290,000) | AID 2451, 2010; note: potency is the fitted concentration of half-maximal effect; % is set by controls: 0 for no effect and ±100 for the full control effect; nearly all actives have a fitted effect of over 55% in size
# Target sequence (A8B2U2 whole entry, looked up): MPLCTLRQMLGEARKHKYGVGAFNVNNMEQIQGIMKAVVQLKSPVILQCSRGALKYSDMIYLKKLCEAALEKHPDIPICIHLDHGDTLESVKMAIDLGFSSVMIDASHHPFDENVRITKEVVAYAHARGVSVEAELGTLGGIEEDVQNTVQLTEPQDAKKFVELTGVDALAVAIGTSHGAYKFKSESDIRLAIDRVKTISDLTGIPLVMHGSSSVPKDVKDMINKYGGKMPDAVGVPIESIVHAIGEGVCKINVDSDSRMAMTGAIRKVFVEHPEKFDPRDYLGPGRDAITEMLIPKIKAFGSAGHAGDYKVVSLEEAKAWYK
#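 Giardia FBPA (40 nM reagent) was preincubated 10 min at RT with compound (up to 57.5 uM final), then substrate plus GAPDH/TPI/NAD/arsenate coupling system with diaphorase/resazurin was added; resorufin fluorescence (525/598 nm) was read after 20 min.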
# Shiga inhibitor – A qHTS for Small Molecule Inhibitors of Shiga Toxin | Vero cells, Shiga toxin protein synthesis inhibition reporter | inhibition, % at 38.7 µM | actives 9.2% (n = 290,000); in the data active = inhibition mostly above about 28%, no sharp cut-off; inactive = mostly below about 43%; note: 0% is about no effect
# Active calls of the source: *; ? = inconclusive; nt = no result shown; + = active, no number; ! = not active in a repeat; [ ] = dose if it differs, or a comment. Sampled rows, rich in hits. Any-hit rate of the full collection: about 21%. Unless noted, calls come from the whole dose curve; as a rule, active = well fitted curve in the direction sought with a large enough effect; inconclusive = small, poorly fitted or top-dose-only effect, or another doubt; inactive = no such curve, though single readings can be large; an effect the other way counts as inactive or inconclusive.
SMILES,NS1 inh,Pf growth 96h,Pf growth 48h,CHX counter,Giardia FBPA inh,Shiga inhibitor
CC(NC(=O)CCC1COc2ccccc2O1)c1ccccc1 (stereo not given),-62%,41%,nt,15,1%,2
C/C(=N\OCC(=O)Nc1ccccc1Br)c1cccs1,nt,-1%,-2%,28*,-2%,55*
COc1ccccc1-c1cc(C(=O)Nc2ccc(F)cc2F)no1,-13%,?,23%,7,0%,39
CC(=O)c1ccc(OCC(=O)NC2CCCCCC2)cc1,nt,3%,-10%,nt,nt,nt
CC1CC(=O)C2=C(C1)Nc1ccccc1N=C2 (stereo not given),-5%,11%,nt,-3,2%,-21
COC(=O)c1ccc(COC(=O)c2[nH]c(C)c(C(C)=O)c2C)o1,-12%,12%,-9%,13,6%,36
CN1/C(=C\C(=O)c2cccs2)Sc2ccccc21,-52%,-17%,87%,39*,-26%,90*
CCC(=O)c1ccc(OC(=O)N(C)c2ccccc2)cc1,-10%,4%,56%,26*,6%,75
Cc1cccc([C@@H]2[C@@H]3C(=O)N(Cc4ccccc4)C(=O)[C@@H]3[C@]3(Cc4ccccc4)C(=O)N(c4ccc(C(F)(F)F)cc4)C(=O)N23)c1,nt,8.3µM*,8.3µM*,nt,nt,nt
CCN(CC)CCC[C@H](C)Nc1c2ccc(Cl)cc2nc2ccc(OC)cc12,nt,0.095µM*,0.038µM*,nt,-11%[21.7 µM],nt
CC(=O)Nc1ccn(C2CC3OCC(NC(=O)C(NC(=O)OC(C)(C)C)C(C)OCc4ccccc4)C3O2)c(=O)n1 (stereo not given),nt,nt,nt,4,4%,32
O=C(c1cccc(Cl)c1)N1CCC(=O)N(C(COCc2cccc(Cl)c2)Cc2ccccc2)CC1 (stereo not given),17%,13µM*,?,-4,-7%,-11
CCCCOC(=O)Nc1ccc(C)c(Cl)c1,-13%,?,80%,33*,-3%,57*
CCN(CCO)CCCC(C)Nc1ccnc2cc(Cl)ccc12 (stereo not given),nt,0.17µM*,0.15µM*,-3,5%,4
COc1ccc(C2CC(c3ccccc3)Oc3cc(C)c(Cl)c(C)c32)cc1 (stereo not given),nt,nt,nt,1,-2%,-6
C=COCCNC(=O)Nc1ccc(Cl)c(Cl)c1,-41%,27%,-82%,31*,-12%,54*
CN(C)S(=O)(=O)c1ccc(N2CCCC2)c(C(=O)NNC(=O)c2ccccc2)c1,nt,?,7.4µM*,nt,nt,nt
Cc1ccc(-c2cc(C(=O)O)n(-c3ccc(S(N)(=O)=O)cc3)n2)cc1,3%,0%,-12%,-2,14%,-8
O=C(OC1CCc2ccccc2C1=O)c1ccccc1O (stereo not given),-12%,nt,17%,41*,-29%,90*
c1ccc(CNc2ncncc2-c2ccc3c(c2)OCO3)cc1,nt,nt,nt,nt,-19%,nt
Cc1ccc(SCC(=O)c2cc(C)c(O)c(C)c2)cc1,-55%,?,?,17*,3%,50*
CC(=O)N(Cc1cc2ccccc2[nH]c1=O)c1ccc(C)cc1,-32%,-18%,-4%,-2,1%,8
COc1ccc(C2c3c(ncn(CCCO)c3=N)Oc3ccc4ccccc4c32)cc1OC (stereo not given),10%,1.7µM*,13µM*,1,3%,-9
CCOC(=O)c1sc(=NC(=O)c2ccc(S(=O)(=O)N3CCOCC3)cc2)n(C)c1C,-9%,nt,nt,nt,nt,nt
c1nnc(-c2ccc3c(c2)OCO3)o1,nt,20%,8%,8,7%,21
SMILES,NS1 inh,Pf growth 96h,Pf growth 48h,CHX counter,Giardia FBPA inh,Shiga inhibitor
N#Cc1ccccc1S(=O)(=O)N1CCN(CC(=O)Nc2ccnn2C2CCCC2)CC1,nt,-1%,?,nt,nt,nt
COc1ccc(NC(=O)C2CCN(C(=O)[C@@H]3Cc4ccccc4CN3)CC2)cc1,9%,6%,19%,33*,-29%,13
CC1(C(=O)N2CCC(CC3CC(c4cccc(Br)c4)=NO3)(C(=O)NCC3CCCCC3)CC2)CC1 (stereo not given),26%,2.9µM*,?,-2,4%,-10
NC(=O)c1c(NC(=O)c2ccccc2)sc2c1CCc1ccccc1-2,-2%,109%,nt,21*,-5%,33
CCCCOc1[nH]c2nc(-c3ccco3)n(Cc3ccco3)c(=N)c2c1C#N,4%,13%,5.9µM*,16*,-7%,6
O=C(NCCc1ccccc1)c1cccc([N+](=O)[O-])c1,-10%,146%,110%,82*,6%,+
O=C(NCCOc1ccc(Cl)cc1)C1CCCCC1,nt,19%,12µM*,11,0%,-8
NS(=O)(=O)c1ccc(NC(=O)c2cccc(N3C(=O)c4ccccc4C3=O)c2)cc1,0%,11%,9%,-6,-7%,4
CCN(CC)CCCNC(=O)CSc1c2c(nc3cc(Cl)ccc13)CCCC2,nt,35%,?,-10,-3%,-23
COc1cccc(CN2CC(C(=O)NCCOc3cccnc3)CCC2=O)c1 (stereo not given),3%,?,22%,-3,nt,3
O=C(Nc1ccc(Cl)cc1)Nc1nccs1,-69%,61%,56%,30*,-2%,47*
CCOC(=O)N1CCC2(CC1)CC(=O)c1c(ccc3oc(C(=O)O)c(C)c13)O2,14%,nt,-16%,-1,11%,-6
OCC[C@H]1C[C@@H](O)[C@H](O)[C@]2(CCCCO2)O1,-5%,50%,7%,-4,0%,4
COc1ccc(C(=O)Nc2cc(S(=O)(=O)N3CCCCC3)ccc2OC)cc1,nt,-7%,11%,nt,nt,nt
O=c1[nH]c2cc3c(cc2cc1CN(CCO)S(=O)(=O)c1ccccc1Cl)OCCO3,-9%,0.66µM*,nt,-6,-6%,-11
COCC(=O)Nc1ccc(Br)cc1C,nt,5.9µM*,12%[5.75 µM],5,1%,-3
COc1ncc2nc(CCc3ccccc3)c(=O)n(Cc3ccc(F)cc3)c2n1,nt,nt,nt,nt,-4%,nt
COc1cccc(/C=N/NC(=O)c2ccc(=O)[nH]n2)c1O,1%,0%,5.9µM*,30*,18%,60*
COc1ccc(C(=O)N2CCN(C)C(=O)[C@@H]2C)cc1OC1CCN(C(C)=O)CC1,-1%,40%,-1%,-1,nt,-4
O=C(Cn1nc(C(F)(F)F)c2c1CCCC2)NCCN1CCOCC1,-4%,15µM*,12µM*,-1,3%,-7
CCOC(=O)c1c(CC(C)C)csc1NC(=O)c1ccccc1C(=O)O,18%,41%,36%,1,?,20

# Screening results deposited in PubChem BioAssay by National Center for Advancing Translational Sciences (NCATS).
